Measurements reported in paper PMC7862700, “An all-to-all approach to the identification of sequence-specific readers for epigenetic DNA modifications on cytosine”.

Experiments:
Assay in all cases: DAPPL (digital affinity profiling via proximity ligation, sequencing); 10 mM Tris-HCl pH 7.5, 50 mM NaCl, 1 mM DTT, 4% glycerol, room temperature, 30 min; GST-TFs on glutathione beads, 16-mer random dsDNA library, 0.1% formaldehyde crosslink after washing; high values mean tight binding
Settings in all cases: protein: recombinant; tags: N-terminal GST; dsDNA, one strand shown
FLI1 = target: T1, FLI1 (Homo sapiens, UniProt Q01543 1-452)
T1 sequence: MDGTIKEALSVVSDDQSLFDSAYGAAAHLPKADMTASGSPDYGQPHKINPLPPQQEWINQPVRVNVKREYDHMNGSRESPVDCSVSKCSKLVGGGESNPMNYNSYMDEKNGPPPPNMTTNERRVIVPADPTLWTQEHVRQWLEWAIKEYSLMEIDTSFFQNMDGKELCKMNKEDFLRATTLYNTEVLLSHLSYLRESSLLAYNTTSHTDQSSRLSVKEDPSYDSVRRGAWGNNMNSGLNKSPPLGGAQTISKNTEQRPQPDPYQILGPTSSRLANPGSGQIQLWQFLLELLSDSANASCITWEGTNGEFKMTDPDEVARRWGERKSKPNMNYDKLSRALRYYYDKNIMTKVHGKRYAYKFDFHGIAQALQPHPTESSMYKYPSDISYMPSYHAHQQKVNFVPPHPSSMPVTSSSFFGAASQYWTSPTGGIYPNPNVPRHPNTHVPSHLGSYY
How it was run: (§1)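 Human transcription factors were made in yeast as GST fusions, captured on glutathione beads and barcoded with DNA. With a tag-only sample included, the pool was incubated with 200 nmole of a random double-stranded 16-mer DNA library in Tris/NaCl/DTT/glycerol buffer at room temperature for 30 min, then crosslinked with 0.1% formaldehyde after washing, ligated by proximity, amplified and sequenced. For binding signal, each hexamer's read frequency for a factor is divided by its frequency for the tag-only sample.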

ELK1 = target: T2, ELK1 (Homo sapiens, UniProt P19419 1-428)
T2 sequence: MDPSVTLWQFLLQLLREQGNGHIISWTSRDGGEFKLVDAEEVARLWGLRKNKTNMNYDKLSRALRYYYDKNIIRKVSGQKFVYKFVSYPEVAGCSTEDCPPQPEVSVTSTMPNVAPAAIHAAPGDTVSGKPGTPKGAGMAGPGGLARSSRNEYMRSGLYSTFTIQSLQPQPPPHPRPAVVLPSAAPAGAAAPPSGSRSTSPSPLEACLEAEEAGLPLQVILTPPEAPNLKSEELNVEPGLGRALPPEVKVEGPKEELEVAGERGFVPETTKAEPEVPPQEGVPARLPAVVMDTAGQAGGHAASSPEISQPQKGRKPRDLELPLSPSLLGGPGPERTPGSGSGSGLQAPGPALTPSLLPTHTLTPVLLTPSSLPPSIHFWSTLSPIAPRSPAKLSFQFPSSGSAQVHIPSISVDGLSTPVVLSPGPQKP
How it was run: as §1

GABPA = target: T3, GABPA (Homo sapiens, UniProt Q06546 1-454)
T3 sequence: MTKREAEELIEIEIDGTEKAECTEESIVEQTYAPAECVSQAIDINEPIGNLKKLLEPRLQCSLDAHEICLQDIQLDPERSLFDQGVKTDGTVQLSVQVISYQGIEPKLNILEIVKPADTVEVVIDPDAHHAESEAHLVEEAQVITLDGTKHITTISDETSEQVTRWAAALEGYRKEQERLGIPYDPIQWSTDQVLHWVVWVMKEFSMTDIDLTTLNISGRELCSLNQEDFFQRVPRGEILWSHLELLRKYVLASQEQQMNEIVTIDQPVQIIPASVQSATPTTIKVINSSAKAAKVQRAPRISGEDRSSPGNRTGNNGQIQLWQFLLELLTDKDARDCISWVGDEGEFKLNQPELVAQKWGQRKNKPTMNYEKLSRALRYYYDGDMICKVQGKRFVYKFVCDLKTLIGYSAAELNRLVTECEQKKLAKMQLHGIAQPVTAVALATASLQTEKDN
How it was run: as §1

ERG = target: T4, ERG (Homo sapiens, UniProt P11308 1-479)
T4 sequence: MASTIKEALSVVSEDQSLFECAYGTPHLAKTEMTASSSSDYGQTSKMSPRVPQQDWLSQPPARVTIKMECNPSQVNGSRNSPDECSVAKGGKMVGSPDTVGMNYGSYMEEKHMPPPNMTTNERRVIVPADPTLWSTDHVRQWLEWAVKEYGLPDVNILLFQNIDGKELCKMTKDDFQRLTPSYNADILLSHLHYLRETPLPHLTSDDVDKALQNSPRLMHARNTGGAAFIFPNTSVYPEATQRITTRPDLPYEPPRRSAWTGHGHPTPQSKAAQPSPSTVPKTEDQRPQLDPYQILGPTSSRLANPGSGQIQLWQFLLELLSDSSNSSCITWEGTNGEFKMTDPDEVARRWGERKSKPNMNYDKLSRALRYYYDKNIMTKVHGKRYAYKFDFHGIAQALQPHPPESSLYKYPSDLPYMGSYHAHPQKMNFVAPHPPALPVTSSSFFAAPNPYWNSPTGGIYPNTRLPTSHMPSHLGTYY
How it was run: as §1

ELF1 = ELF1 (Homo sapiens, UniProt P32519 1-619)
How it was run: as §1

EHF = target: T5, EHF (Homo sapiens, UniProt Q9NZC4 1-300)
T5 sequence: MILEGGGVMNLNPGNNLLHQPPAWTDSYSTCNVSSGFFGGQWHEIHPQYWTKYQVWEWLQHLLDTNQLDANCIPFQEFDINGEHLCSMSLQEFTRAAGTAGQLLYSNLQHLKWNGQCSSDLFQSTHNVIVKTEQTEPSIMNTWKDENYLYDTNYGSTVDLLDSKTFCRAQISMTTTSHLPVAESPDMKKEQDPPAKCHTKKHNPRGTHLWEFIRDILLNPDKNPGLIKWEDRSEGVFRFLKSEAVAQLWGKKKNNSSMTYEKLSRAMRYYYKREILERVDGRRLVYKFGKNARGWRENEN
How it was run: as §1

SPI1 = SPI1 (Homo sapiens, UniProt P17947 1-270)
How it was run: as §1

SPIB = SPIB (Homo sapiens, UniProt Q01892 1-262)
How it was run: as §1

ELK3 = target: T6, ELK3 (Homo sapiens, UniProt P41970 1-407)
T6 sequence: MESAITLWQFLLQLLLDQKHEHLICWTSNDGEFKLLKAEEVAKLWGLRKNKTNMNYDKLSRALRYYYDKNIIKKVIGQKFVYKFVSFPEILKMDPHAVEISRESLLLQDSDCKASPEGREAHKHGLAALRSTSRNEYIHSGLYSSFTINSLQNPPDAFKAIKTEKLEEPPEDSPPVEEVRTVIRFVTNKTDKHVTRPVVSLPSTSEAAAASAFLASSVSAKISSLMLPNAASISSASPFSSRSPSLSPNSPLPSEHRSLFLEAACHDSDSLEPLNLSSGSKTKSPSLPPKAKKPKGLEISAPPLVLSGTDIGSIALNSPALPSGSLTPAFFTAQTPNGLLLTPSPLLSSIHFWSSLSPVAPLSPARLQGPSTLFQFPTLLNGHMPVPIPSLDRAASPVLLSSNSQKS
How it was run: as §1

Sequence of SPIB (Q01892 whole entry): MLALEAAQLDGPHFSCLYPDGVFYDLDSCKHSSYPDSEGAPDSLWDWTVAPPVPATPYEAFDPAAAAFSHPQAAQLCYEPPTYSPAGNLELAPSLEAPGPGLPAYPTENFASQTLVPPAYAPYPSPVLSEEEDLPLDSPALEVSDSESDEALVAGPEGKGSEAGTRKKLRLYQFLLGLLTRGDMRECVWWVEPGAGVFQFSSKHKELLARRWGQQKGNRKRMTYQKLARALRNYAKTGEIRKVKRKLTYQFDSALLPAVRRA
Sequence of ELF1 (P32519 whole entry): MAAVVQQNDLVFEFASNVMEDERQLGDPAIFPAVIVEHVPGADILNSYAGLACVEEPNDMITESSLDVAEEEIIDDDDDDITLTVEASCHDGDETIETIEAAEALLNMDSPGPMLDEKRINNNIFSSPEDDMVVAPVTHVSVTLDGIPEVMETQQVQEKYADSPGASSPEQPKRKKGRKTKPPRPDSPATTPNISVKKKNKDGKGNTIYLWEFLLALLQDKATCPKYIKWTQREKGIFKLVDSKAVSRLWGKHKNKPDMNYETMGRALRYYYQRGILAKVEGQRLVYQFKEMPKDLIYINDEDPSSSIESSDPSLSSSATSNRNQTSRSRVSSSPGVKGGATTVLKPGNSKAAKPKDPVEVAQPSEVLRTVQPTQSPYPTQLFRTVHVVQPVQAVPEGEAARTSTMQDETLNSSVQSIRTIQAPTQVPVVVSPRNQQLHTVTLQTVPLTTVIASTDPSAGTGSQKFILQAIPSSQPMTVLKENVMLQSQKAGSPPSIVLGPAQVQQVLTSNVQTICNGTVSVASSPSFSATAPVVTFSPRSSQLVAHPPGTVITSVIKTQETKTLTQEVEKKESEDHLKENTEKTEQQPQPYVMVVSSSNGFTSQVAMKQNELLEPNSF

Sequence: CCCACT
- binding signal (FLI1): 1.36 fold enrichment (6-mer frequency, TF over GST control)
- binding signal (ELK1): 1.45 fold enrichment (6-mer frequency, TF over GST control)
- binding signal (GABPA): 1.26 fold enrichment (6-mer frequency, TF over GST control)
- binding signal (ERG): 1.35 fold enrichment (6-mer frequency, TF over GST control)
- binding signal (ELF1): 1.38 fold enrichment (6-mer frequency, TF over GST control)
- binding signal (EHF): 1.46 fold enrichment (6-mer frequency, TF over GST control)
- binding signal (SPI1): 1.39 fold enrichment (6-mer frequency, TF over GST control)
- binding signal (SPIB): 1.26 fold enrichment (6-mer frequency, TF over GST control)
- binding signal (ELK3): 1.42 fold enrichment (6-mer frequency, TF over GST control)
